This passage reports cytotoxicity call results from the antibiotic and cytotoxicity screens of Wong et al. (2023).

Out of some 39,000 compounds screened, about 1,500 (3.8%) were called active. Only a selection was taken, and actives are over-represented in it overall.

The test system of this assay is HSkMC (human skeletal muscle cells). As to the kind of experiment: cytotoxicity call (relative viability < 0.9). To be noted: 10 µM.
Regarding `COCCNC(=O)C[C@H]1CC[C@@H]2[C@H](COC[C@H](O)CN2C(=O)Nc2ccc3c(c2)OCO3)O1`, the cytotoxicity call is “inactive”.

With `COc1ccc(CN(C)C[C@@H]2Oc3ccc(NS(=O)(=O)c4cn(C)cn4)cc3C(=O)N([C@@H](C)CO)C[C@H]2C)cc1`, the cytotoxicity call is “inactive”.

Turning to `COC(=O)c1cc(S(C)(=O)=O)ccc1OC`, the cytotoxicity call was “inactive”.

As to `CC(C)NC(=O)N1Cc2cc(C(=O)NC3Cc4ccccc4C3)nc(-c3cccc(-c4cccnc4)c3)c2[C@H]1CCO`, the cytotoxicity call is “active”.

As for `C[C@H]1CN([C@@H](C)CO)S(=O)(=O)c2ccc(C#CC3CC3)cc2O[C@H]1CN(C)C(=O)c1cccc(F)c1`, the cytotoxicity call was “inactive”.

In the case of `C[C@@H]1CN([C@@H](C)CO)C(=O)Cc2cc(NS(=O)(=O)c3ccccc3)ccc2O[C@@H]1CN(C)Cc1ccc(Cl)c(Cl)c1`, the cytotoxicity call was “active”.

Consider `COc1ccc(NC(=O)N(C)C[C@@H]2OCCCC[C@H](C)Oc3ccc(NC(=O)CCC(F)(F)F)cc3C(=O)N([C@@H](C)CO)C[C@@H]2C)cc1`, for which the cytotoxicity call was “inactive”.

Consider `C[C@H]1CN([C@@H](C)CO)C(=O)Cc2cc(NC(=O)Cc3cn(C)c4ccccc34)ccc2O[C@H]1CN(C)Cc1ccc(Oc2ccccc2)cc1`, for which the cytotoxicity call was “active”.

As for `C=CC(=O)N[C@@H]1c2ccccc2C[C@@H]1O`, the cytotoxicity call was “inactive”.

For `CN(C)CCCNC(=O)C[C@@H]1CC[C@H](NS(=O)(=O)c2ccccc2)[C@@H](CO)O1`, the cytotoxicity call is “inactive”.

Turning to `Cc1ccc(S(=O)(=O)Nc2ccc3c(c2)CC(=O)N([C@H](C)CO)C[C@@H](C)[C@@H](CN(C)S(=O)(=O)c2ccc(F)cc2)O3)cc1`, the cytotoxicity call was “inactive”.

In the case of `O=C(C[C@H]1CC[C@H]2[C@@H](COC[C@@H](O)CN2C(=O)Nc2cccc(F)c2)O1)NCc1ccccc1Cl`, the cytotoxicity call is “inactive”.

In the case of `COC1=C(OC)C(=O)C(CCCCCCCCCC[P+](c2ccccc2)(c2ccccc2)c2ccccc2)=C(C)C1=O`, the cytotoxicity call was “active”.

Regarding `COc1ccccc1CNC(=O)C[C@H]1C[C@H]2c3cc(NC(=O)NC4CCCC4)ccc3O[C@H]2[C@H](CO)O1`, the cytotoxicity call is “inactive”.

Take `Cc1c(/C=N/c2ccc(C(C)C)cc2)sc2ccccc12`: the cytotoxicity call is “inactive”.

Consider `COc1ccc(NC(=O)N(C)C[C@@H]2Oc3ncc(C#C[C@H](C)O)cc3C(=O)N([C@H](C)CO)C[C@@H]2C)cc1`, for which the cytotoxicity call was “inactive”.

In the case of `CC(C)C[C@H]1NC(=O)N(C)C1=O`, the cytotoxicity call is “inactive”.

On to `COc1ccc(S(=O)(=O)Nc2ccc3c(c2)CC(=O)N([C@@H](C)CO)C[C@H](C)[C@H](CN(C)Cc2ccc(-c4ccccc4)cc2)O3)cc1`, for which the cytotoxicity call is “active”.

For `CCc1cccc(C(C)C)c1NC(=O)Nc1ccccc1`, the cytotoxicity call is “inactive”.

Consider `CCCC#Cc1cnc2c(c1)C(=O)N([C@@H](C)CO)C[C@H](C)[C@H](CN(C)C(=O)c1ccc3c(c1)OCO3)O2`, for which the cytotoxicity call is “inactive”.

Take `COc1ccc(CN(C)C[C@H]2OCCCC[C@H](C)Oc3ccc(NC(=O)Nc4ccc(C(F)(F)F)cc4)cc3C(=O)N([C@H](C)CO)C[C@@H]2C)cc1`: the cytotoxicity call is “active”.

Regarding `C[C@@H]1CCCCO[C@@H](CN(C)C(=O)Cc2ccccc2)[C@@H](C)CN([C@H](C)CO)C(=O)c2cc(NC(=O)c3ccccc3)ccc2O1`, the cytotoxicity call was “inactive”.

On to `O=C(C[C@@H]1C=C[C@H](NC(=O)Nc2ccc3c(c2)OCO3)[C@H](CO)O1)NCCCN1CCOCC1`, for which the cytotoxicity call is “inactive”.

As for `COc1cccc(S(=O)(=O)N(C)C[C@@H]2Oc3c(NC(=O)Nc4cccc5ccccc45)cccc3C(=O)N([C@@H](C)CO)C[C@H]2C)c1`, the cytotoxicity call is “inactive”.

With `C[C@H]1CN([C@@H](C)CO)C(=O)Cc2cc(NC(=O)Nc3ccc(C(F)(F)F)cc3)ccc2O[C@@H]1CN(C)C(=O)Nc1cccc2ccccc12`, the cytotoxicity call is “inactive”.

For `CCS(=O)(=O)NCC[C@H]1CC[C@H](NC(=O)C2CC2)[C@@H](CO)O1`, the cytotoxicity call is “inactive”.

Turning to `C[C@H](CO)N1C[C@H](C)[C@@H](CN(C)Cc2ccc(C(F)(F)F)cc2)Oc2ccc(NC(=O)Nc3cccc4ccccc34)cc2CC1=O`, the cytotoxicity call was “inactive”.

With `C[C@H]1CN([C@@H](C)CO)C(=O)c2c(c3ccccc3n2C)-c2ccccc2CO[C@@H]1CN(C)Cc1cccc2c1OCCCO2`, the cytotoxicity call was “inactive”.

Regarding `C[C@H](CO)N1C[C@H](C)[C@@H](CN(C)C(=O)NC2CCCCC2)Oc2c(NC(=O)C3CC3)cccc2C1=O`, the cytotoxicity call was “inactive”.

Turning to `COc1ccc(S(=O)(=O)N(C)C[C@H]2OCCCC[C@@H](C)Oc3ccc(NC(=O)Nc4ccc(C(F)(F)F)cc4)cc3C(=O)N([C@H](C)CO)C[C@H]2C)cc1`, the cytotoxicity call was “inactive”.

Consider `C[C@@H]1CCCCO[C@H](CN(C)C(=O)Nc2ccc(C(F)(F)F)cc2)[C@H](C)CN([C@H](C)CO)C(=O)c2cc(N(C)C)ccc2O1`, for which the cytotoxicity call was “inactive”.

As for `CC(=O)OC1CCC2(C)C(CCC3C2CC(=O)C2(C)C3CC3OC4(CCC(C)CO4)C(C)C32)C1` (stereo not drawn), the cytotoxicity call was “inactive”.

For `C[C@H]1CN([C@@H](C)CO)C(=O)Cc2cc(NS(C)(=O)=O)ccc2O[C@@H]1CN(C)Cc1ccc(C(=O)O)cc1`, the cytotoxicity call was “inactive”.

Regarding `C[C@H]1CN([C@@H](C)CO)C(=O)c2cc(NS(=O)(=O)c3ccc(Cl)cc3)ccc2O[C@@H]1CN(C)Cc1ccc(Cl)c(Cl)c1`, the cytotoxicity call is “active”.

As to `C[C@@H]1CN([C@H](C)CO)C(=O)c2cc(NC(=O)c3ccncc3)ccc2O[C@@H](C)CCCCO[C@@H]1CN(C)C(=O)C1CCCCC1`, the cytotoxicity call was “inactive”.

In the case of `Cc1noc(C)c1S(=O)(=O)N(C)C[C@H]1OCCCC[C@H](C)Oc2ccc(NC(=O)Nc3ccccc3)cc2C(=O)N([C@H](C)CO)C[C@H]1C`, the cytotoxicity call was “inactive”.

For the compound `C[C@@H]1CN([C@H](C)CO)C(=O)c2cc(NC(=O)Nc3ccc(C(F)(F)F)cc3)ccc2O[C@@H](C)CCCCO[C@@H]1CN(C)CC1CCCCC1`, the cytotoxicity call is “active”.

In the case of `C[C@@H]1CCCCO[C@@H](CN(C)S(=O)(=O)c2ccc(F)cc2)[C@@H](C)CN([C@@H](C)CO)C(=O)c2cc(NS(C)(=O)=O)ccc2O1`, the cytotoxicity call is “inactive”.

For the compound `CC1(C)[C@H](C(N)=O)CC[C@@]1(C)C(=O)O`, the cytotoxicity call was “inactive”.

Regarding `c1ccc(Nc2ncnc3sc(-c4ccccc4)cc23)cc1`, the cytotoxicity call was “inactive”.

`C[C@@H]1CN([C@@H](C)CO)C(=O)c2cccc(NC(=O)Nc3ccc(C(F)(F)F)cc3)c2O[C@@H]1CN(C)S(=O)(=O)c1ccc(Cl)cc1`: the cytotoxicity call was “inactive”.

Take `COc1ccc(S(=O)(=O)N(C)C[C@@H]2Oc3c(NS(=O)(=O)c4cn(C)cn4)cccc3C(=O)N([C@@H](C)CO)C[C@@H]2C)cc1`: the cytotoxicity call is “inactive”.

Take `[N-]=[N+]=Nc1ccccc1[C@H]1OC(c2ccc(OCCCO)cc2)=N[C@@]1(CCS(=O)(=O)c1ccccc1)C(=O)N1CCCCC1`: the cytotoxicity call is “inactive”.
